This assay deals with C-X-C chemokine receptor type 6 (Homo sapiens) (UniProt O00574). The assay can be described thus: CXCR6 and CXCR5 receptor antagonist panel, profiling panel, selectivity assay for CXCR6 antagonist project, cell-based, CHO-K1 PathHunter beta-arrestin, luminescence, set 4 (AID 651919). Particulars: run 3, at 79 µM (top of the series).

As usually defined, the inhibition is how much of the control response was suppressed. A low value points to a weak effect.

Sequence of C-X-C chemokine receptor type 6 (Homo sapiens) (O00574 whole entry, looked up): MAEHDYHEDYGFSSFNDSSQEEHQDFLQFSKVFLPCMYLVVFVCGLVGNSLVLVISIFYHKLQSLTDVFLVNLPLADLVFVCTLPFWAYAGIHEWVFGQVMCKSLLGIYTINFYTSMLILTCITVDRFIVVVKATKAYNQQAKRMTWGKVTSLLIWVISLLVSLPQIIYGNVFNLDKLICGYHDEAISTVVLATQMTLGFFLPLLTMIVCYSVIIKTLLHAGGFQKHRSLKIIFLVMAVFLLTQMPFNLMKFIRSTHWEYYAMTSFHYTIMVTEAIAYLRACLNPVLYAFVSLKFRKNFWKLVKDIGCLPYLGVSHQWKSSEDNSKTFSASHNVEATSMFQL

In turn, `COc1cc(C(=O)NC2CC3CCCC(C2)N3CC(=O)Nc2ccccc2Cl)cc(OC)c1OC` (configuration not stated) displayed an inhibition of 99.1%.

`COc1cc(C(=O)NC2CC3CCCC(C2)N3CC(=O)Nc2ccccc2)cc(OC)c1OC` (configuration not stated) yielded an inhibition of 92.7%.

(Values after PubChem BioAssay AID651919 (Sanford-Burnham Center for Chemical Genomics, 2012).)
